Compounds with a hit are over-represented: about 2.3% of the library has one in this group of screens.
PAD4 inh: inhibitors of human PAD4 | Q9UM07 | recombinant PAD4, RCA probe fluorescence polarization | inhibition, % at 6.36 µM | actives 0.41% (n = 330,000) | AID 485272;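 active means percent inhibition above a cutoff equal to the mean of all tested compounds plus 3 SD, cut at about 15% in these data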;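 further: 0% = PAD4 with RCA probe and DMSO and 100% = probe without PAD4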
PME-1 primary: PME-1 (human) inhibition. inhibition, % at 5.9 µM. actives 0.53% (n = 320,000). recombinant PME-1, FP-Rh probe fluorescence polarization. Q9Y570;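 active means inhibition above the campaign mean of all compounds plus 3 SD, cut at about 26% in these data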;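 further: competitive labeling of PME-1 active site by serine hydrolase directed probe; 0% = PME-1 with DMSO and 100% = wells lacking PME-1 enzyme; inhibitors block probe labeling so polarization falls and inhibition rises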
Fam108B counter: Fam108B inhibition, counter-screen for RBBP9 inhibitors. recombinant Fam108B, FP-Rh probe fluorescence polarization. actives 0.33% (n = 300,000). inhibition, % at 9.51 µM. AID 1947;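 active means inhibition above the screen mean inhibition plus 3 SD, computed separately per campaign, cut at about 18% in these data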;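 further: inhibitors lower polarization as less probe binds the enzyme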
pPAFAH inh: inhibitors of human plasma PAF acetylhydrolase (pPAFAH) | recombinant pPAFAH, FP-rhodamine probe fluorescence polarization | inhibition, % at 3.39 µM | actives 1.5% (n = 330,000) | AID 463082;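 active means inhibition above the mean inhibition across the screen plus 3 SD, cut at about 25% in these data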;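 further: inhibitors block binding of the rhodamine activity-based probe so polarization drops; 0% = enzyme with DMSO and 100% = wells lacking pPAFAH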
Target sequence (Q13093 whole entry, looked up): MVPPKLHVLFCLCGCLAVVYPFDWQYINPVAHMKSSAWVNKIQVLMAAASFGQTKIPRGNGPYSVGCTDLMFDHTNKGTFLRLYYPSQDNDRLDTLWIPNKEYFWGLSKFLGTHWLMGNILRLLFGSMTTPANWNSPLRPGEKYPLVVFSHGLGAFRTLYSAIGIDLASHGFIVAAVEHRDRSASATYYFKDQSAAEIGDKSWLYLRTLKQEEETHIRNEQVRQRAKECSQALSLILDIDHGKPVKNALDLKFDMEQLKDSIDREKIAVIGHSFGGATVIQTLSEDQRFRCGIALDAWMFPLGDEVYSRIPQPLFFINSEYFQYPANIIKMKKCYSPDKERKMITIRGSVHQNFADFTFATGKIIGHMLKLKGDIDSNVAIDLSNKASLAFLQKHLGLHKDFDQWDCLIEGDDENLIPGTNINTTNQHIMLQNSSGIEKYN
GSTO1 counter: counter-screen for RBBP9 inhibitors: inhibitors of human GSTO1. recombinant GSTO1, activity-based probe fluorescence polarization. actives 1.1% (n = 300,000). P78417. inhibition, % at 5.96 µM;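 active means inhibition above the campaign mean inhibition plus 3 SD, cut at about 35% in these data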;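 further: 0% = GSTO1-1 with DMSO and 100% = wells lacking GSTO1-1 enzyme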
Target sequence (P78417 whole entry, looked up): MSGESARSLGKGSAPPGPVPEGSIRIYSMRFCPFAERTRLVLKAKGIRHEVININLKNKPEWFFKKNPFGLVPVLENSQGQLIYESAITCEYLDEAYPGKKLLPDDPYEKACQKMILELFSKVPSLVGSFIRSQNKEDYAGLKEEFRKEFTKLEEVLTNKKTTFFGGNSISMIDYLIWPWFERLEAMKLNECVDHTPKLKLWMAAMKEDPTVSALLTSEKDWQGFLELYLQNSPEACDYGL
GSTO1 inh conf: confirmation of human GSTO1 inhibitors; recombinant GSTO1, probe fluorescence polarization; inhibition, % at 5.96 µM; AID 2176; actives 54% (n = 2,400); shares compounds with GSTO1 counter;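 active means inhibition above the primary screen's cutoff, its mean inhibition plus 3 SD, cut at about 35% in these data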;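 further: loss of polarization as inhibitors block binding of rhodamine sulfonate ester activity probe; 0% = GSTO1 with DMSO and 100% = wells lacking GSTO1 enzyme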
GSTO1 recomb ABPP: blocks recombinant human glutathione S-transferase omega 1; shares compounds with GSTO1 counter; recombinant GSTO1, gel ABPP SE-Rh probe fluorescence; inhibition, % at 1 µM; actives 30% (n = 130);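 active means inhibition of the enzyme GSTO1 above about 75%, limit read from the data; inactive means inhibition below that limit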
* marks the source's active call; other numbers are inactive results; x = not tested or not shown.

SMILES	PAD4 inh	PME-1 primary	Fam108B counter	pPAFAH inh	GSTO1 counter	GSTO1 inh conf	others
COc1ccc(NS(=O)(=O)c2ccc3c(c2)oc(=O)n3C)cc1Cl	0.2	1.1	-3.9	3.4	51.3*	57.4*
O=C1c2ccccc2C(=O)c2c1cccc2-n1nnc2ccccc21	-1.1	1.4	-0.5	1.4	-3.4	x
CCNC(=O)COC(=O)c1cc(-c2ccco2)nc2ccccc12	3.1	1.5	11.1	23.7	41.2*	8.3
COc1ccc2oc(=O)c(C(=O)NCC3CCCO3)cc2c1 (stereo unspecified)	-3.5	-7.7	-2.7	2.4	4.3	x
CN1CCN(S(=O)(=O)c2ccc(NC(=O)c3ccc(F)cc3Cl)cc2)CC1	-1.1	-1.2	-2.9	-1.7	-2.9	x
COC1=C(Nc2ccc(C)cc2)C(=O)c2ccccc2C1=O	-8.5	11.3	4.6	4.2	32.4	x
COCCCNC1=C(Cl)C(=O)c2ccccc2C1=O	-11.2	2.6	1.5	2.2	48.4*	12.5
COc1ccc(N/N=C(C)/C(=N/O)C(=O)Nc2ccccc2)cc1	-2.8	-0.4	-1.4	3.0	39.7*	15.2
COc1ccc(C(=O)Oc2ccc3ccc(=O)oc3c2)cc1	0.7	-1.6	5.2	4.6	0.5	x
COc1cc(C[C@@H](C)[C@@H](C)Cc2ccc(O)c(OC)c2)ccc1O	1.5	x	x	1.2	x	x
COc1ccc(C)cc1Nc1n[n+](C)c(-c2ccc(O)cc2O)s1	-2.7	5.7	0.1	-0.7	3.1	x
COc1cc(/C=C/C(=O)O)cc(S(=O)(=O)NCCO)c1OC	3.1	-1.2	-4.6	0.6	4.9	x
CCSc1nnc(NC(=O)C(C(F)(F)F)C(F)(F)F)s1	-4.8	-4.9	-0.7	-4.3	38.5*	48.2*
Cc1ccc(NC(=O)c2ccc(Cl)c(S(=O)(=O)N3CCCCC3)c2)nc1	4.8	5.0	x	5.4	x	x
COc1ccc(/C=N/NC(=O)c2ccn[nH]2)cc1CSc1ccccn1	0.4	-4.2	5.3	-0.5	46.7*	-5.1
CCc1cc(=O)oc2cc(OC(C)=O)cc(OC(C)=O)c12	1.0	8.4	-2.0	5.1	47.1*	2.9
CCN(CC)C(=O)c1ccc(Oc2ccc([N+](=O)[O-])cc2Cl)cc1	-1.9	4.1	-4.7	10.0	-2.5	x
CCC(=O)N(CC)C1=C(O)c2ccccc2C(=O)C1=O	2.8	1.8	1.0	1.5	37.8*	32.3
O=S(=O)(c1ccccc1)N(CC1CO1)c1cccc2ccccc12 (stereo unspecified)	-3.7	0.2	-1.3	1.3	75.1*	90.1*	GSTO1 recomb ABPP=20.0
CCC(C)Oc1ccc(/C=C/c2[nH]c(=O)[nH]c(=O)c2[N+](=O)[O-])cc1OC (stereo unspecified)	1.4	-6.5	2.5	9.1	1.6	x
CCc1cc(SC#N)cc(C)c1N	3.2	-3.8	0.6	-0.8	0.1	x
O=C(CCN1C(=O)C2C3C=CC(C3)C2C1=O)N1CCCCC1 (stereo unspecified)	2.5	6.6	2.2	2.0	5.2	x
Oc1cccc(/C=N/Nc2ncnc3c2ncn3Cc2ccccc2)c1	0.2	2.1	0.5	-0.1	-3.0	x
CC(C)(C)OC(=O)N/N=C/c1cccn1-c1ccc([N+](=O)[O-])cc1	2.6	0.2	0.9	8.6	2.7	x
O=C1CSC(=S)N1/N=C/c1cc(Br)ccc1O	-0.5	4.5	6.3	16.7	12.2	x
SMILES	PAD4 inh	PME-1 primary	Fam108B counter	pPAFAH inh	GSTO1 counter	GSTO1 inh conf	others
COc1ccc(N(CC2CO2)S(=O)(=O)c2ccc(C)cc2)cc1 (stereo unspecified)	1.1	-3.1	2.2	-3.6	80.7*	85.3*	GSTO1 recomb ABPP=26.0
Cc1ccc(C)n1-c1ccc(N(C)C)cc1	0.0	-5.1	3.9	9.5	46.0*	5.9
COc1cc(/C=C/c2[nH]c(=O)[nH]c(=O)c2[N+](=O)[O-])cc([N+](=O)[O-])c1O	0.4	-2.0	9.2	19.4	52.7*	68.3*
Cc1oc2c(c1C(=O)N1CCC(C)CC1)C(=O)c1ccccc1C2=O	8.7	-6.7	0.1	8.1	39.5*	8.4
COc1cccc(/C=N/NC(=O)NC2CCCCC2)c1O	-2.9	4.1	1.1	5.5	38.3*	6.2
Nc1cc(N)c(OCC(F)(F)F)cc1OCC(F)(F)F	54.9*	14.5	9.9	24.5	79.7*	64.4*
Cc1cc(C(=O)NC(C)C2CCCO2)c(C)o1 (stereo unspecified)	-0.7	0.6	-5.4	5.2	42.4*	5.3
CCC(=O)N1CCN(C(=O)CC)C1c1ccccc1	-4.9	-3.4	1.3	1.7	3.9	x
O=C(Nc1ccccc1C(F)(F)F)c1c(F)cccc1Cl	-1.3	9.5	-1.3	4.1	-2.7	x
CCn1nc(C)cc1C(=O)N1CCCC(N2CCN(c3cccc(Cl)c3)CC2)C1 (stereo unspecified)	-2.5	4.0	1.3	2.9	46.5*	5.9
COc1ccccc1C(C)NC(=O)CCNC(=O)c1ccc(Cl)cc1 (stereo unspecified)	-0.1	x	x	-4.3	x	x
CCN(CC)CC(=O)Nc1ccc(-c2ccc(NC(=O)CN(CC)CC)c(OC)c2)cc1OC	1.6	0.6	0.2	8.3	-3.2	x
O=C(Cc1nnc(NC(=O)c2ccccc2)s1)N/N=C\c1ccc(O)c(O)c1	-2.1	-0.9	3.4	27.4*	39.0*	29.5
N#Cc1ccccc1S(=O)(=O)N1CCN(CC(O)COc2ccccc2F)CC1 (stereo unspecified)	1.4	-1.9	3.1	-5.2	-3.6	x
CC(=O)c1c(C)[nH]c(C(=O)Nc2nc(-c3ccc(-c4ccccc4)cc3)cs2)c1C	-1.7	-39.0	14.0	-37.7	-16.0	x
COc1ccc2nc(C)cc(SCC(=O)N/N=C/c3ccc(O)c(O)c3)c2c1	6.0	5.2	-0.3	28.9*	51.3*	4.3
C=CCn1c(SCC(=O)c2ccccc2)nnc1-c1ccc2c(c1)OCO2	-4.5	3.5	-3.3	5.2	-3.4	x
Cc1cc(C(=O)CSc2cccc[n+]2[O-])c(C)n1-c1ccccc1	2.0	1.1	-1.1	1.5	-1.1	x
O=c1cc(C(Cl)(Cl)Cl)oc2c1ccc1ccccc12	1.2	-10.3	-0.5	0.0	46.9*	80.3*
Oc1ccc(NCc2ccccc2OCc2ccccc2)cc1	-5.7	23.6	5.2	26.5*	83.9*	6.9
O=C(NCCc1ccc(O)c(O)c1)C1COc2ccccc2O1 (stereo unspecified)	-5.3	2.2	3.7	22.0	55.0*	9.0
Cc1csc(NC(=O)CSc2nnc(-c3cc(C)on3)o2)n1	0.8	-2.1	0.6	3.2	12.3	x
